Records with an inconclusive call do not appear. Active and inactive are the calls of the source.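 The calls were made as follows, unless noted: active = percent response above 42, roughly 3 SD of non-fluorescent test compounds; inactive = the rest.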

A short description of test [1]: yeast TOR pathway RPL19A-GFP modulators, primary screen, cell-based, S. cerevisiae, multiplex flow cytometry (AID 1862; in the data active = percent of DMSO control GFP below about 86%;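 also: lower values mimic rapamycin by blocking the RPL19A rise seen in DMSO cells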). Particulars: S. cerevisiae RPL19A-GFP strain, flow cytometry fluorescence, 3 h; at 10 µM; stronger effect = lower value.
A short description of test [2]: modulators of MEP2-GFP levels in yeast, primary screen, S. cerevisiae, multiplex flow cytometry (AID 1867;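 active = GFP response, as percent of the DMSO control, above the screen-wide mean plus 3 SD, about 139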;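 also: median GFP channel fluorescence of barcode-gated MEP2-GFP cells measured by flow cytometry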). The conditions noted are these: S. cerevisiae MEP2-GFP strain, 3 h, at 10 µM, stronger effect = higher value, 100% means same as DMSO wells.
A short description of test [3]: modulators of CIT2-GFP expression in yeast, primary screen, S. cerevisiae, GFP fusion, multiplex flow cytometry (AID 1870;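 active = percent response above a set limit, the screen-wide mean plus 3 SD, cut at about 130% in these data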;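 also: barcoded CIT2-GFP strain pooled with four other GFP strains with rapamycin as positive control; median GFP fluorescence per well over plate mean of DMSO wells so 100% = DMSO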). The conditions noted are these: 3 h, at 10 µM, stronger effect = higher value.
The nature of test [4]: modulators of LAP4-GFP expression in yeast, primary screen, S. cerevisiae, multiplex flow cytometry (AID 1873;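 active = GFP signal, as percent of the solvent control, above the screen mean plus 3 SD, about 149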). The conditions noted are these: 3 h, at 10 µM, stronger effect = higher value.
A short description of test [5]: modulators of AGP1-GFP expression in yeast TOR pathway, primary screen, cell-based, multiplex flow cytometry, S. cerevisiae (AID 1887;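 active = GFP signal above the screen-wide mean plus 3 SD, that is over about 124.5% of the solvent control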;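 also: AGP1-GFP fusion strain of S. cerevisiae within a five-strain barcoded multiplex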). The conditions noted are these: 3 h, at 10 µM, stronger effect = higher value. A general note: Flow cytometry measures light scatter and fluorescence of single cells or particles in a stream.
A short description of test [6]: inhibitors of CD8+ T cell-vesicle binding, pilot screen, LFA-1/ICAM-1 modulator project, MLPCN validation set, flow cytometry (AID 2523;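 active = response below a set limit, under 55% cells CD8-positive and vesicle-bound, and CD8 cells' 90th-percentile brightness under 279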;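 as to vesicle binding response: mean PE anti-B7-1 fluorescence of CD8+ cells relative to row control; 100% = QL9-loaded vesicles with DMSO vehicle in the same plate row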). Particulars: 2C mouse CD8+ T cells, at 7 µM, stronger effect = lower value; double positive events: measured here: CD8+/vesicle+ event percentage.
For test [7], the target named is Integrin beta-1 (Homo sapiens) + Integrin alpha-4 (Homo sapiens) (UniProt P13612+P05556). Kind of test: inhibition of HUTS-21 binding to VLA-4, pilot screen, VLA-4 allosteric modulator project, U937 cells, HUTS-21 mAb, flow cytometry, validation set (AID 2674;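 active = inhibition above 50%, about 3 SD of the validation set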;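 also: antibody binding induced by the VLA-4 ligand LDV present at three times its Kd; 0% = LDV ligand with antibody and no compound and 100% = antibody without LDV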). The conditions noted are these: HUTS-21 LIBS mAb binding, at 6.7 µM, stronger effect = higher value, binding induced by LDV ligand.
Chain of Integrin beta-1 (Homo sapiens) + Integrin alpha-4 (Homo sapiens) (P05556 whole entry, looked up): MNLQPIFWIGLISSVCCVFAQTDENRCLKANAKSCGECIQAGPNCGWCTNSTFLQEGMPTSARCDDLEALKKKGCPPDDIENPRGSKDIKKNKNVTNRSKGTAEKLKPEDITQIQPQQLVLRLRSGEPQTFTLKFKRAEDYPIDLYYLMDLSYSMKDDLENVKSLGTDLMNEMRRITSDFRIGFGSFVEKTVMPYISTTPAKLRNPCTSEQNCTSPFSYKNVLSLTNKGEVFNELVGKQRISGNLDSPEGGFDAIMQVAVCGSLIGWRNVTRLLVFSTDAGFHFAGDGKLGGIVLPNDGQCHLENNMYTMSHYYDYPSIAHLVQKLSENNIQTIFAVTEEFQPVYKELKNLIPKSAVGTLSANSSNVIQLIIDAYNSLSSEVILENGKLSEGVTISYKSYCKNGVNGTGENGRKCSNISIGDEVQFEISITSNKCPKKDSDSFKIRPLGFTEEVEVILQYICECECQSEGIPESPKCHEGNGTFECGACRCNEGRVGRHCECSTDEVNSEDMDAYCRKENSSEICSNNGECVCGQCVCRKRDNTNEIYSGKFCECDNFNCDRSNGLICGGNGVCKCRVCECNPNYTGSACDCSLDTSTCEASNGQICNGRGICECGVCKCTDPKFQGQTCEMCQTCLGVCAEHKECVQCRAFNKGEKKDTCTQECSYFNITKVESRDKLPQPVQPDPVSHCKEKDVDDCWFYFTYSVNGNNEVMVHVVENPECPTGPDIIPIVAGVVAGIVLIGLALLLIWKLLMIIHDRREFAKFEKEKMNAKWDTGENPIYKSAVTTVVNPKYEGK
Chain of Integrin beta-1 (Homo sapiens) + Integrin alpha-4 (Homo sapiens) (P13612 whole entry, looked up): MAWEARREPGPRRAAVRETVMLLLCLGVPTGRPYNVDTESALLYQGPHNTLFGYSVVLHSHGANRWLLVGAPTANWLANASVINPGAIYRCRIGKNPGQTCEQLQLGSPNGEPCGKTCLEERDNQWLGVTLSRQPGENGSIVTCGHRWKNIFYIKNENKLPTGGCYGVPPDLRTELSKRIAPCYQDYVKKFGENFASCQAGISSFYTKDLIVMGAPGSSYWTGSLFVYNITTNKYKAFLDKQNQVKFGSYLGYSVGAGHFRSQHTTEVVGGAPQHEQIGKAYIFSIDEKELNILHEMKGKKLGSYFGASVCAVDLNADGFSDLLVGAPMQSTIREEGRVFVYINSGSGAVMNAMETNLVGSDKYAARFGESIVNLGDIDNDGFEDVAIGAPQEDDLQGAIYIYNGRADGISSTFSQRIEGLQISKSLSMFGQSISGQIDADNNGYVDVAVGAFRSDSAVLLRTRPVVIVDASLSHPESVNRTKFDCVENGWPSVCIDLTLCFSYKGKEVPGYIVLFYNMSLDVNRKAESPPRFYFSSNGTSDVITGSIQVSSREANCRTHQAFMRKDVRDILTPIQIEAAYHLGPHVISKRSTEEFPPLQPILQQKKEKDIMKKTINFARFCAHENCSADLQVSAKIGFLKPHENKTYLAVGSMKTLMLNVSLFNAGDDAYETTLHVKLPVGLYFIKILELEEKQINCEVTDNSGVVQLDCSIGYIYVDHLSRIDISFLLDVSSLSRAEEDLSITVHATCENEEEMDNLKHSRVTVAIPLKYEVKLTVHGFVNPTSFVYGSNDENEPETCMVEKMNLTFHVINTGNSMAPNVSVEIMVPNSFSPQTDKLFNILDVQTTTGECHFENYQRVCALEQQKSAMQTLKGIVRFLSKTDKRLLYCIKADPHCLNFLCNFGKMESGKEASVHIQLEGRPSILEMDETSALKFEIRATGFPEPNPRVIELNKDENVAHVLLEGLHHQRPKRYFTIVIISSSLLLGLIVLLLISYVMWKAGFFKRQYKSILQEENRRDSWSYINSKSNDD

The nature of test [8]: superoxide lowering in aged yeast cells, pilot screen, validation compound set (AID 2706;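 active = superoxide response below 65% of plate, a cut near 3 SD across the whole screen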;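 also: yeast exposed to compound for one week at 30 degrees C before staining; 100% = mean of all compound wells on the same plate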). The conditions noted are these: S. cerevisiae aging, superoxide DHE fluorescence; at 10 µM; stronger effect = lower value.
The target in test [9] is Beta-adrenergic receptor kinase 1 (Homo sapiens) (UniProt P25098). Kind of test: GRK2 binders displacing RNA aptamer, biochemical, validation, human GRK2, bead flow cytometry (AID 488806;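 active = aptamer binding inhibition above 30%, about 3 SD of noise from non-fluorescent compounds; inactive = inhibition at or below 30%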). The conditions noted are these: bead-bound GRK2, FAM-aptamer displacement, at 10 µM, stronger effect = higher value.
Chain of Beta-adrenergic receptor kinase 1 (Homo sapiens) (P25098 whole entry, looked up): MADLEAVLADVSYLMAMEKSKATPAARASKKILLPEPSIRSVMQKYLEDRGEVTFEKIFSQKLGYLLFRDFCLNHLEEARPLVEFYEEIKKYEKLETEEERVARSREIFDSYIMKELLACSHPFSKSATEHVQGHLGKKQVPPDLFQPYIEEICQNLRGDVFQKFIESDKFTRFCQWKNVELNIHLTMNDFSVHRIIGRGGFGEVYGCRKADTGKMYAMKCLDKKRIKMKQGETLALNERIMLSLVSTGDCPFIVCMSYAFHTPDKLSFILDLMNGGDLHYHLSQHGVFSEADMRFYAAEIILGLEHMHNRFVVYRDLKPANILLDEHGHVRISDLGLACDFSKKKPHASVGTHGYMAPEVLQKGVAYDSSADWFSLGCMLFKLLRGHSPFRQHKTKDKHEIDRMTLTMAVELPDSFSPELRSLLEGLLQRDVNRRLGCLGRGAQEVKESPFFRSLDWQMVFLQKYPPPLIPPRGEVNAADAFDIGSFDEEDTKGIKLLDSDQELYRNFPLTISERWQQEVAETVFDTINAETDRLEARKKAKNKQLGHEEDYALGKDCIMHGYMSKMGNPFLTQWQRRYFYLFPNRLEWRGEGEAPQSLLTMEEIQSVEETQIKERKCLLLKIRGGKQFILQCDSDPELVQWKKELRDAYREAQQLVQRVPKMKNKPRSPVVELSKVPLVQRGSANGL
Test [10] has as its target Beta-2 adrenergic receptor (Homo sapiens) (UniProt P07550). In words: beta2AR agonists driving receptor internalization, pilot screen, cell-based, FAP fluorogen, flow cytometry, validation set (AID 504459).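 Also: agonist-driven loss of surface beta2AR via internalization measured by FAP dye flow cytometry.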 The conditions noted are these: Am2.2-beta2AR cells, FAP surface receptor flow cytometry; at 10 µM; stronger effect = higher value.
The target of test [11] is AP-2 complex subunit beta (Homo sapiens) (UniProt P63010). In words: inhibitors of arrestin peptide binding to AP2, pilot screen, biochemical, validation set, GST-AP2 beads, flow cytometry (AID 504541;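 active = inhibition above 54%, about 3 SD of non-fluorescent compounds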;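 also: AP2 carries R879A mutation and is captured from E. coli lysate; bead-bound FITC arrestin peptide fluorescence measuring arrestin peptide binding to AP2; 0% = DMSO wells and 100% = excess unlabeled arrestin peptide control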). The conditions noted are these: FITC arrestin peptide, at 10 µM, stronger effect = higher value, AP2 beta2 appendage fragment, R879A mutant.
Chain of AP-2 complex subunit beta (Homo sapiens) (P63010 whole entry, looked up, the tested form may be a part, one chain of several): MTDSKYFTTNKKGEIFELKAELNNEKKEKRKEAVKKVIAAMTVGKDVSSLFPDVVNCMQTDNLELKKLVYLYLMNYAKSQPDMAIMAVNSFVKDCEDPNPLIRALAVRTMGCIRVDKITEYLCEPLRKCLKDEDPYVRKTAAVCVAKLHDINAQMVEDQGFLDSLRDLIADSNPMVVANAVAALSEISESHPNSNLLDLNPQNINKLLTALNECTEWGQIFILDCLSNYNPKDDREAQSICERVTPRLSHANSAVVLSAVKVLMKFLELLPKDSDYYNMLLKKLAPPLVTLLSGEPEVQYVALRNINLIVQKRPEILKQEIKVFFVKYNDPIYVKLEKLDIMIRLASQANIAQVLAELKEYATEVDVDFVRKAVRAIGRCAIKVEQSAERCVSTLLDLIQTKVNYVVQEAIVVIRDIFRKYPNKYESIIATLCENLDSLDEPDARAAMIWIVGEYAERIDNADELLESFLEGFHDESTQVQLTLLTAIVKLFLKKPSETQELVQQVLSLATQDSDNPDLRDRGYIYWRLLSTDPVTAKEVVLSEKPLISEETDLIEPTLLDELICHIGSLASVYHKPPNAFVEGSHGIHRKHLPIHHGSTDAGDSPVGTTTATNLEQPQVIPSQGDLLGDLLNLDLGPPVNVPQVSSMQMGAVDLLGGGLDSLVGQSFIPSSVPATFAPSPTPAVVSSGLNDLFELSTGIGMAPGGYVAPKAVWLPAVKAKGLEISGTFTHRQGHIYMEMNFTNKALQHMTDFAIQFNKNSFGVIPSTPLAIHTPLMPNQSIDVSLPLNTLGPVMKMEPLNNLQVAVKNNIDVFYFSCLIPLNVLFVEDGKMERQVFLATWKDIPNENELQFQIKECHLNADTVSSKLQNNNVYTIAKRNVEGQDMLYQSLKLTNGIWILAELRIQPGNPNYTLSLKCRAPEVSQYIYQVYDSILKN
Test [12] is described as follows: yeast V-ATPase proton transport modulators, S. cerevisiae, pHLuorin, HTS validation (AID 504600; in the data active = response above about 15%;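 also: plate controls were DMSO for no effect and reference compound for full effect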). Particulars: S. cerevisiae pHLuorin cytosolic pH, at 10 µM, stronger effect = higher value.
The test system of test [13] is anti-desmoglein-3 scFv antibody binding to human DSG3. Kind of test: inhibitors of anti-DSG3 scFv binding to DSG3, pilot screen, biochemical, validation compound set, bead-based, flow cytometry (AID 588368;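 active = binding below the plate cutoff, the plate median minus 3 SD, with a reading above zero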;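 also: signal is the median channel fluorescence of bead-bound GFP antibody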). The conditions noted are these: Protein G beads, DSG3-Fc, scFv-GFP binding, at 10 µM, stronger effect = lower value.
The nature of test [14]: inhibitors of fungal efflux pumps CDR1, CDR2, MDR1, pilot screen, validation compound set, multiplex, phenotypic (AID 588506;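 active = efflux inhibition above 0.42, the validation set average plus 4 SD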;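 also: Nile Red retained in cells so higher fluorescence means more efflux inhibition; 0 = negative control wells and 1 = enniatin B 25 µM full block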). Particulars: S. cerevisiae pump-expressing triplex, Nile Red efflux flow cytometry; at 10 µM; stronger effect = higher value; the pumps come from Candida albicans.
Test [15] concerns the target ATP-binding cassette sub-family B member 6 (Homo sapiens) (UniProt Q9NP58). In words: ABCB6 transporter inhibitors, pilot screen, K562-ABCB6 cells, flow cytometry, validation set (AID 588550;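 active = inhibition above the screen-wide mean plus 3 SD, about 51%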;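 also: 0% = DMSO wells and 100% = benzethonium chloride 70 µM positive control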). Particulars: K562-ABCB6 porphyrin accumulation, 1 h, at 10 µM, stronger effect = higher value.
Test [16] is described as follows: promoters of myeloid differentiation in arrested cells, primary screen, cell-based, GFP/MAC1 double positive, flow cytometry, validation set (AID 588685;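 active = differentiation response of at least 50%, scaled between solvent and reference control, from cells with both markers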;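 also: compound exposure lasts four days before antibody staining and flow analysis; 0% = DMSO wells and 100% = 5 µM fulvestrant positive control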). The conditions noted are these: ER-HoxA9 marrow cells, stronger effect = higher value, normalized: vehicle 0, fulvestrant 100.

Chain of Beta-2 adrenergic receptor (Homo sapiens) (P07550 whole entry, looked up): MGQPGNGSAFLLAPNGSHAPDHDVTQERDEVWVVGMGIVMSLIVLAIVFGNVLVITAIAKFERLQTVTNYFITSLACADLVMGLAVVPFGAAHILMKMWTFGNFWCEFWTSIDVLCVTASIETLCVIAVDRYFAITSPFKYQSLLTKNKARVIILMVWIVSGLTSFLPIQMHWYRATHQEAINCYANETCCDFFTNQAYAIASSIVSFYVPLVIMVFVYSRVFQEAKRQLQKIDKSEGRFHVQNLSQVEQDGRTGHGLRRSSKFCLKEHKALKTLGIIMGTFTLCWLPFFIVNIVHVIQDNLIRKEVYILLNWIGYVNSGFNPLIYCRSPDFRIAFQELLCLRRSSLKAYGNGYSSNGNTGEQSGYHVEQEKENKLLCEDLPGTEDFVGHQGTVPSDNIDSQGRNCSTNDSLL
Chain of ATP-binding cassette sub-family B member 6 (Homo sapiens) (Q9NP58 whole entry, looked up): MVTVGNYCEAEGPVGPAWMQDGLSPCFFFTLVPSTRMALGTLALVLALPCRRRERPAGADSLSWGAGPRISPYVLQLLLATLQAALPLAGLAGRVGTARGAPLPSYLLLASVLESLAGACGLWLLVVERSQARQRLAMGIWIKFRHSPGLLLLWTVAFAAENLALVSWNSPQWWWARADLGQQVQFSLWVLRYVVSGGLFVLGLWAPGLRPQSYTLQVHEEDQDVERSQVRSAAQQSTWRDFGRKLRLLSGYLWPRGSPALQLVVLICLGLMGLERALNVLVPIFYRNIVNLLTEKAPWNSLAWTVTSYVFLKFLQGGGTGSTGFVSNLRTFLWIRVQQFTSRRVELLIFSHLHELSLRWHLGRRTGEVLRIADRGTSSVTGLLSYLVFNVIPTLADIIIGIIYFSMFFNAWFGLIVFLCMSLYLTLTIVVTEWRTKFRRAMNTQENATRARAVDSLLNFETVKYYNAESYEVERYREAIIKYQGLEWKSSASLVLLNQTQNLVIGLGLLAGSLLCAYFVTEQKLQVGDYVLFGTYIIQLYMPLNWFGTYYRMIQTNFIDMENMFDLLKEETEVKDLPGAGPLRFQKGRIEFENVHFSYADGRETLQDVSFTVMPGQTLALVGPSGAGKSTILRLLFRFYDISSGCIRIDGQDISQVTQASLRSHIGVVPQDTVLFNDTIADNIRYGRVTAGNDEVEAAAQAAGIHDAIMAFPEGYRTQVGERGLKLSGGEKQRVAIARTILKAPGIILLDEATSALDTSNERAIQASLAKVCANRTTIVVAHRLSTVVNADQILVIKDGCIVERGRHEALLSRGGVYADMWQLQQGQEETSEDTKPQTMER

Regarding `CC(CCCC(C)(C)O)NC(=O)c1ccc(OC2CCN(C(=O)C3CC3)CC2)cc1` (stereo not given), in [1], the percent of DMSO control GFP is 102% (inactive). For the same molecule, the GFP response vs DMSO is 96.3% (inactive) in [2] and 108% (inactive) in test [4]. For the same molecule, the percent response of DMSO control in [3] was 98.6% (inactive). Also, in test [5], the GFP response, % of DMSO was 99.8% (inactive). This molecule gave a double positive events in test [6] of 60.9%. Further, in [6], the vesicle binding response was 200% (inactive). Further, the inhibition in [7] was 20.1% (inactive); in test [11], 10.3% (inactive); in test [15], 3% (inactive). For the same molecule, in test [8], the superoxide response (% of plate) is 97.8% (inactive). Also, the aptamer binding inhibition in test [9] is 1% (inactive). For the same molecule, the response in test [10] was -15.1% (inactive); in [12] it was -0.73% (inactive). Besides, the binding (% of control) in test [13] is 101% (inactive). The efflux inhibition (fraction of control) in [14] is 0.08 (inactive). Moreover, the differentiation response in test [16] is -12% (inactive).
Regarding `OCCN(Cc1nc(-c2ccc3c(c2)OCO3)no1)Cc1cccs1`, in [1], the percent of DMSO control GFP was 97.6% (inactive). The GFP response vs DMSO is 102% (inactive) in test [2] and 109% (inactive) in test [4]. The percent response of DMSO control in test [3] was 91.3% (inactive). For the same molecule, in [5], the GFP response, % of DMSO is 89.4% (inactive). Also, the double positive events in test [6] stood at 65.7%. Further, the vesicle binding response in test [6] was 118% (inactive). In addition, the inhibition was 9.63% (inactive) in test [7], -7.29% (inactive) in test [11] and 6% (inactive) in test [15]. Moreover, in test [8], the superoxide response (% of plate) was 88.2% (inactive). Besides, the aptamer binding inhibition in test [9] is 1% (inactive). In addition, the response in test [10] is 23.6% (inactive); in test [12], -1.85% (inactive). In addition, the binding (% of control) in test [13] is 109% (inactive). Moreover, the efflux inhibition (fraction of control) in test [14] was -0.28 (inactive). Further, the differentiation response in test [16] was 15.9% (inactive).
`COc1cc(C=NCC2OCCc3ccccc32)cc(OC)c1` (stereo not given): the percent of DMSO control GFP in test [1] was 99% (inactive). Further, the figures for the GFP response vs DMSO in test [2] and in test [4] were 105% (inactive) and 117% (inactive), respectively. Besides, the percent response of DMSO control in [3] is 95.8% (inactive). In addition, the GFP response, % of DMSO in test [5] was 100% (inactive). Besides, the double positive events in [6] was found to be 57.8%. For the same molecule, the vesicle binding response in [6] is 136% (inactive). In addition, the inhibition in [7] was -1.79% (inactive); in [11], 17.8% (inactive); in test [15], -47% (inactive). In addition, the superoxide response (% of plate) in test [8] was 101% (inactive). The aptamer binding inhibition in test [9] was 4% (inactive). The response is 4.4% (inactive) in [10] and 1.44% (inactive) in test [12]. Moreover, the binding (% of control) in test [13] is 103% (inactive). Besides, the efflux inhibition (fraction of control) in [14] was -0.46 (inactive). The differentiation response in test [16] is -7.2% (inactive).
On to `CCOc1ccc2ccccc2c1CNc1nnnn1C`, for which the percent of DMSO control GFP in test [1] was 102% (inactive). Besides, the GFP response vs DMSO in test [2] was 103% (inactive); in test [4], 94% (inactive). For the same molecule, the percent response of DMSO control in test [3] was 107% (inactive). Besides, the GFP response, % of DMSO in [5] is 96.2% (inactive). This molecule registered a double positive events in test [6] of 65.8%. Moreover, in test [6], the vesicle binding response was 1400% (inactive). The inhibition in test [7] was 18.2% (inactive); in test [11], -1.6% (inactive); in test [15] it was 8% (inactive). The superoxide response (% of plate) in [8] was 91% (inactive). The aptamer binding inhibition in [9] was 3% (inactive). Moreover, the response in test [10] was -8.39% (inactive); in test [12] it was 1.46% (inactive). The binding (% of control) in test [13] was 98.4% (inactive). The efflux inhibition (fraction of control) in [14] was 0.05 (inactive). The differentiation response in test [16] was 13.9% (inactive).
`COC(=O)C1=CN(Cc2cccs2)C=C(C(=O)OC)C1c1cccc(Cl)c1`: the percent of DMSO control GFP in [1] is 103% (inactive). The GFP response vs DMSO is 107% (inactive) in test [2] and 92.3% (inactive) in test [4]. The percent response of DMSO control in test [3] is 98.2% (inactive). In addition, the GFP response, % of DMSO in test [5] was 97.2% (inactive). This molecule also gave a double positive events in [6] of 61.5%. In test [6], the vesicle binding response was 186% (inactive). For the same molecule, the inhibition is 14% (inactive) in test [7], 2.7% (inactive) in [11] and 6% (inactive) in test [15]. The superoxide response (% of plate) in test [8] is 103% (inactive). The aptamer binding inhibition in test [9] is 5% (inactive). Besides, the response was 9.92% (inactive) in test [10] and -0.61% (inactive) in test [12]. Further, in [13], the binding (% of control) is 99.5% (inactive). Moreover, the efflux inhibition (fraction of control) in [14] is 0.26 (inactive). The differentiation response in test [16] was 6.49% (inactive).

As usually defined, the inhibition is the drop in the measured response relative to a control, in per cent.

Source of the values: PubChem BioAssay.
